This is an account of results in PubChem BioAssay (Tox21).

A number with no mark means an inactive call. Records with an inconclusive call do not appear. Calls of active or inactive are those of the source. The call rests on the fitted dose curve.
On the % scale 0 is the no-effect control and ±100 the full control effect.

Sequence of Estrogen receptor (Homo sapiens) (P03372 whole entry, looked up): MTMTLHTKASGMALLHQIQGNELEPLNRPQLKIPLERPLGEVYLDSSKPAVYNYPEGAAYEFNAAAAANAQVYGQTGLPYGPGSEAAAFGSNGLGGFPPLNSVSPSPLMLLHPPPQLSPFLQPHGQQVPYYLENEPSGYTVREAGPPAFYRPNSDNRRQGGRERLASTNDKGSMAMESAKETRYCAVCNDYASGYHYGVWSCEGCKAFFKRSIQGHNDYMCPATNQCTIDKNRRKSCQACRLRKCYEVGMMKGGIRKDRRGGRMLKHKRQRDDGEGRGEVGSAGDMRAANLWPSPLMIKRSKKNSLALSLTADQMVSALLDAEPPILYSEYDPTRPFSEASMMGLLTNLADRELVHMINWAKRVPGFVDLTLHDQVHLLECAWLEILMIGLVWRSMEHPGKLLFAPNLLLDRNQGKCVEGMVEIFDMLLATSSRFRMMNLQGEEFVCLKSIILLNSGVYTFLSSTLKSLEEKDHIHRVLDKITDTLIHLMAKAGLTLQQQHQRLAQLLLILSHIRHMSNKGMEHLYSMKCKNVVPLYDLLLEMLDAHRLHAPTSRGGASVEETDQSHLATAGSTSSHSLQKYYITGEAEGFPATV

The first experiment deals with Estrogen receptor (Homo sapiens) (UniProt P03372). The experiment is described as follows: qHTS assay to identify small molecule agonists of the estrogen receptor alpha (ER-alpha) signaling pathway in the presence of an antagonist (AID 1259383). Further: top concentration of the series differs between compounds; nearly all actives have a fitted effect of over 15% in size. Conditions: VM7Luc4E2 cells, ERE-luciferase, +ICI-182,780, 22 h; series mostly up to 92.4 µM. A digest of the protocol:
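Agonist-mode confirmation in the presence of the ER antagonist ICI-182,780 at 10.0nM final. Breast-derived VM7Luc4E2 reporter cells were exposed to compounds for 22hr, and ERE-driven luciferase was quantified by luminescence.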
On the technique in general: qHTS replaces the single test concentration by a dilution series.
Regarding `NS(=O)(=O)c1ccc(NC(=O)CCC(=O)O)cc1`, the result was inactive.

For the molecule `CCCCCCCCSCC`, the result was inactive.

As to `CC(C)N(c1ccccc1)C(C)C`, the result was inactive.

For `CC(C)CC(=O)O`, the result was inactive.

Take `C=C(C)C(=O)OCCOP(=O)(O)OCCOC(=O)C(=C)C`: the result was inactive.

For the molecule `CC(=O)NCCCCCC(=O)O`, the result was inactive.

`COC(=O)CCCCCCCC(=O)OC`: the result was inactive.

For the molecule `CN(C)C(=O)CNC(=O)Cc1ccccc1`, the outcome was inactive.

`C[C@H](N)[C@H](O)c1cccc(O)c1`: the result was inactive.

Consider `Cc1ccc2c(c1)OCC(=O)CO2`, for which the result was inactive.

In the case of `C[C@H](CCC(=O)O)[C@H]1CC[C@H]2[C@@H]3C(=O)C[C@@H]4CC(=O)CC[C@]4(C)[C@H]3CC(=O)[C@]12C`, the outcome was inactive.

Consider `Cc1ccc(C=O)cc1C`, for which the result was inactive.

With `CCCCCCCCOS(=O)(=O)O`, the outcome was inactive.

Take `CC(=O)/C=C/C1C(C)=CCC(C)C1(C)C` (stereo not given): the result was inactive.

On to `CCCC(=O)C(C)=O`, for which the outcome was inactive.

In the case of `O=C1CCCC(=O)O1`, the outcome was inactive.

On to `CCOC(=O)CC(=O)c1ccccc1`, for which the outcome was inactive.

Take `C[C@@H](O)[C@H]1C(=O)N2C(C(=O)O)=C(SCCN=CN)C[C@H]12`: the result was inactive.

Take `CC(C)OC(=O)CCCCC(=O)OC(C)C`: the result was inactive.

Take `CNS(=O)(=O)CCc1ccc2[nH]cc(C3CCN(C)CC3)c2c1`: the result was inactive.

With `CC(=C(CCOC(=O)C(C)C)SSC(CCOC(=O)C(C)C)=C(C)N(C=O)Cc1cnc(C)nc1N)N(C=O)Cc1cnc(C)nc1N`, the result was inactive.

Turning to `O=S(=O)(O)c1ccc2cc(O)c(S(=O)(=O)O)cc2c1`, the result was inactive.

Regarding `CCCCCCCC/C=C\CCCCCCCC(=O)OCCCC`, the activation was 0.165% [at 19 µM].

With `CCOC(=O)[C@H](CCc1ccccc1)N[C@@H](C)C(=O)N1C(=O)N(C)C[C@H]1C(=O)O`, the outcome was inactive.

With `O=C(O)c1ccc(Cl)cc1Cl`, the result was inactive.

In the case of `CCCCCCCCC1CCC(=O)O1` (stereo not given), the outcome was inactive.

Consider `CN1CCN(CC(=O)N2c3ccccc3C(=O)Nc3cccnc32)CC1`, for which the activation is 0.843% [at 8.39 µM].

On to `O=C(CS(=O)Cc1ccco1)NC/C=C\COc1cc(CN2CCCCC2)ccn1` (stereo not given), for which the outcome was inactive.

For `COc1cc(C(=S)N2CCOCC2)cc(OC)c1OC`, the result was inactive.

For the molecule `C=C1CC/C=C(\C)CC[C@@H]2[C@@H]1CC2(C)C`, the outcome was inactive.

For `CC1(C)S[C@@H]2[C@H](N=CN3CCCCCC3)C(=O)N2[C@H]1C(=O)O`, the outcome was inactive.

Turning to `Nc1ncnc(Nc2ccccc2)n1`, the result was inactive.

On to `CCN1CCc2nc(N)oc2CC1`, for which the outcome was inactive.

Take `CN(C)c1ccc(C=O)cc1`: the result was inactive.

On to `CC(N)C(=O)OC(C)(C)Cc1ccc(Cl)cc1` (stereo not given), for which the result was inactive.

Tested on in another experiment: not listed separately
The experiment is described as follows: qHTS assay to identify small molecule agonists or antagonists of the thyroid stimulating hormone receptor (TSHR) signaling pathway - wild type cell line counter screen (AID 1259384). Conditions: HEK293 wild type, cAMP HTRF counter-screen, active compounds read high; series mostly up to 92.4 µM. A digest of the protocol: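 Wild-type HEK293 cells were plated 18 h at 37 C/5% CO2, pin-dosed with compound plus Ro20-1724 medium, held 30 min at room temperature, then given cAMP-d2 and anti-cAMP-cryptate; fluorescence was read after 1 h. Fifteen concentrations, triplicate.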
`NS(=O)(=O)c1ccc(NC(=O)CCC(=O)O)cc1`: the molecule was classed as inactive.

For the molecule `CCCCCCCCSCC`, the outcome was inactive.

In the case of `CC(C)N(c1ccccc1)C(C)C`, the outcome was inactive.

Consider `CC(C)CC(=O)O`, for which the outcome was inactive.

Take `C=C(C)C(=O)OCCOP(=O)(O)OCCOC(=O)C(=C)C`: the molecule was called inactive.

As to `CC(=O)NCCCCCC(=O)O`, the result was inactive.

In the case of `COC(=O)CCCCCCCC(=O)OC`, the call was inactive.

Turning to `CN(C)C(=O)CNC(=O)Cc1ccccc1`, the molecule was called inactive.

Consider `C[C@H](N)[C@H](O)c1cccc(O)c1`, for which the result was inactive.

Consider `Cc1ccc2c(c1)OCC(=O)CO2`, for which the outcome was inactive.

With `C[C@H](CCC(=O)O)[C@H]1CC[C@H]2[C@@H]3C(=O)C[C@@H]4CC(=O)CC[C@]4(C)[C@H]3CC(=O)[C@]12C`, the call was inactive.

For `Cc1ccc(C=O)cc1C`, the molecule was called inactive.

On to `CCCCCCCCOS(=O)(=O)O`, for which the molecule was called inactive.

On to `CC(=O)/C=C/C1C(C)=CCC(C)C1(C)C` (stereo not given), for which the result was inactive.

`CCCC(=O)C(C)=O`: the call was inactive.

In the case of `O=C1CCCC(=O)O1`, the result was inactive.

Consider `CCOC(=O)CC(=O)c1ccccc1`, for which the molecule was classed as inactive.

Take `C[C@@H](O)[C@H]1C(=O)N2C(C(=O)O)=C(SCCN=CN)C[C@H]12`: the molecule was classed as inactive.

As to `CC(C)OC(=O)CCCCC(=O)OC(C)C`, the call was inactive.

On to `CNS(=O)(=O)CCc1ccc2[nH]cc(C3CCN(C)CC3)c2c1`, for which the outcome was inactive.

As for `CC(=C(CCOC(=O)C(C)C)SSC(CCOC(=O)C(C)C)=C(C)N(C=O)Cc1cnc(C)nc1N)N(C=O)Cc1cnc(C)nc1N`, the outcome was inactive.

For the molecule `O=S(=O)(O)c1ccc2cc(O)c(S(=O)(=O)O)cc2c1`, the molecule was called inactive.

In the case of `CCCCCCCC/C=C\CCCCCCCC(=O)OCCCC`, the cAMP activity change is -3.23% [at 18.9 µM].

As for `CCOC(=O)[C@H](CCc1ccccc1)N[C@@H](C)C(=O)N1C(=O)N(C)C[C@H]1C(=O)O`, the result was inactive.

For `O=C(O)c1ccc(Cl)cc1Cl`, the molecule was called inactive.

Take `CCCCCCCCC1CCC(=O)O1` (stereo not given): the call was inactive.

With `CN1CCN(CC(=O)N2c3ccccc3C(=O)Nc3cccnc32)CC1`, the cAMP activity change is -2.81% [at 8.39 µM].

Take `O=C(CS(=O)Cc1ccco1)NC/C=C\COc1cc(CN2CCCCC2)ccn1` (stereo not given): the outcome was inactive.

For `COc1cc(C(=S)N2CCOCC2)cc(OC)c1OC`, the outcome was inactive.

With `C=C1CC/C=C(\C)CC[C@@H]2[C@@H]1CC2(C)C`, the molecule was called inactive.

For the molecule `CC1(C)S[C@@H]2[C@H](N=CN3CCCCCC3)C(=O)N2[C@H]1C(=O)O`, the outcome was inactive.

On to `Nc1ncnc(Nc2ccccc2)n1`, for which the molecule was called inactive.

`CCN1CCc2nc(N)oc2CC1`: the outcome was inactive.

`CN(C)c1ccc(C=O)cc1`: the molecule was called inactive.

`CC(N)C(=O)OC(C)(C)Cc1ccc(Cl)cc1` (stereo not given): the call was inactive.
